In PubChem BioAssay AID1159580 (chemical genetic matrix, 2015):
In all, about 5,500 compounds went through this assay and about 2,000 (36%) were called active. Not shown: some 18% with an inconclusive outcome. Rule as the data show it: active = normalized growth mostly below about 0.91 (no sharp cut-off); inconclusive = no clear call, values can overlap the other calls; inactive = mostly above about 0.92. The list shows a part of the results.

Experiment: chemical genetic growth profiling, strain panel (AID 1159580);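 also: tested at 20 µM; growth read once vehicle control cultures reached saturation at 30 °C; 1 = growth at the plate median or of vehicle wells; lower values mean less growth of the strain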
Conditions: S. cerevisiae deletion strains, growth OD

Measured: normalized growth

CC1CC[C@@]2(OC1)O[C@H]1CC3C4CC[C@@H]5CC(=O)CC[C@]5(C)C4CC[C@]3(C)[C@H]1[C@@H]2C (stereo not given in full)
inactive: locus YBR021W, strain FUR4, stronger effect = lower value 1.01 | locus YBR229C, strain ROT2, stronger effect = lower value 1.01 | locus YCL029C, strain bik1, stronger effect = lower value 1.01 | locus YDL035C, strain GPR1, stronger effect = lower value 1.05 | locus YDL074C, strain BRE1, stronger effect = lower value 1.04 | locus YDL101C, strain DUN1, stronger effect = lower value 0.975 | locus YDL134C, strain PPH21, stronger effect = lower value 0.982 | locus YDL185W, strain tfp1, stronger effect = lower value 0.982 | locus YDL192W, strain arf1, stronger effect = lower value 1.01 | locus YDR101C, strain arx1, stronger effect = lower value 1.02 | locus YDR150W, strain NUM1, stronger effect = lower value 1 | locus YDR162C, strain NBP2, stronger effect = lower value 1 | locus YDR318W, strain mcm21, stronger effect = lower value 1 | locus YDR388W, stronger effect = lower value 0.993 | locus YDR502C, strain sam2, stronger effect = lower value 0.974 | locus YER110C, stronger effect = lower value 0.994 | locus YER155C, strain BEM2, stronger effect = lower value 0.985 | locus YER167W, strain BCK2, stronger effect = lower value 1 | locus YGL078C, strain dbp3, stronger effect = lower value 0.963 | locus YGL086W, strain mad1, stronger effect = lower value 0.989 | locus YGL248W, strain PDE1, stronger effect = lower value 0.973 | locus YGR078C, strain PAC10, stronger effect = lower value 0.993 | locus YGR135W, strain pre9, stronger effect = lower value 0.948 | locus YGR252W, strain gcn5, stronger effect = lower value 0.997 | locus YHR079C, strain IRE1 (second series), stronger effect = lower value 0.996 | locus YHR094C, strain hxt1, stronger effect = lower value 0.985 | locus YHR129C, strain ARP1, stronger effect = lower value 0.996 | locus YHR200W, strain rpn10, stronger effect = lower value 0.987 | locus YIL066C, strain RNR3, stronger effect = lower value 1.02 | locus YIL073C, strain SPO22, stronger effect = lower value 0.983 | locus YIL125W, strain kgd1, stronger effect = lower value 1 | locus YIR030C, strain dcg1, stronger effect = lower value 0.98 | locus YJL095W, strain BCK1, stronger effect = lower value 0.977 | locus YJL134W, strain LCB3, stronger effect = lower value 0.991 | locus YJL168C, strain set2, stronger effect = lower value 0.986 | locus YJL187C, strain SWE1 (second series), stronger effect = lower value 0.968 | locus YKL009W, strain mrt4, stronger effect = lower value 0.986 | locus YKL068W, stronger effect = lower value 0.985 | locus YKL085W, strain MDH1 (second series), stronger effect = lower value 0.984 | locus YKL085W, strain MDH1, stronger effect = lower value 0.984 | locus YKR001C, strain vps1, stronger effect = lower value 0.986 | locus YLR039C, strain RIC1, stronger effect = lower value 0.996 | locus YLR058C, strain SHM2, stronger effect = lower value 0.999 | locus YLR102C, strain apc9, stronger effect = lower value 0.984 | locus YLR268W, strain sec22, stronger effect = lower value 1.04 | locus YLR342W, strain FKS1 (second series), stronger effect = lower value 1.07 | locus YLR371W, strain rom2, stronger effect = lower value 1.01 | locus YLR418C, strain cdc73, stronger effect = lower value 0.942 | locus YML016C, strain PPZ1, stronger effect = lower value 0.988 | locus YML032C, strain rad52, stronger effect = lower value 1.01 | locus YML124C, strain tub3, stronger effect = lower value 0.995 | locus YMR078C, strain ctf18, stronger effect = lower value 0.985 | locus YMR223W, strain ubp8, stronger effect = lower value 0.996 | locus YMR307W, strain GAS1, stronger effect = lower value 0.94 | locus YNL067W, strain RPL9B, stronger effect = lower value 0.966 | locus YNL233W, strain BNI4, stronger effect = lower value 0.972 | locus YNL250W, strain rad50, stronger effect = lower value 0.929 | locus YNL271C, strain bni1, stronger effect = lower value 0.981 | locus YNL298W, strain CLA4, stronger effect = lower value 1 | locus YNL307C, strain MCK1, stronger effect = lower value 0.986 | locus YNR052C, strain pop2, stronger effect = lower value 0.972 | locus YOL006C, strain TOP1, stronger effect = lower value 1.16 | locus YOL012C, strain htz1 1.11 | locus YOL147C, strain pex11, stronger effect = lower value 1.01 | locus YOR061W, strain CKA2, stronger effect = lower value 1.01 | locus YOR069W, strain VPS5, stronger effect = lower value 0.989 | locus YOR136W, strain idh2, stronger effect = lower value 0.992 | locus YOR144C, strain elg1, stronger effect = lower value 0.992 | locus YOR184W, strain ser1, stronger effect = lower value 1.06 | locus YOR316C, strain cot1, stronger effect = lower value 0.986 | locus YPR119W, strain clb2, stronger effect = lower value 0.985 | locus YPR141C, strain kar3, stronger effect = lower value 0.973 | locus YPR163C, strain tif3, stronger effect = lower value 0.993 | locus YPR167C, strain met16, stronger effect = lower value 0.985 | strain wtn01, stronger effect = lower value 1.01
